This passage reports outcome results from PubChem BioAssay AID1117283 (Broad Institute, 2014).

Results with a measured potency or affinity are listed apart. The source made the active and inactive calls.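 How the source made its calls: active means fluorescent signal decreased by at least 40%; inconclusive means no clear call, values can overlap the other calls; inactive means the rest, including activity opposite to the expected direction.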

A short description of this assay: fibronectin fibrillogenesis inhibitors in fibroblasts, dose response, AH1F cells, Alexa488-fibronectin fluorescence, cherry-pick, set 2 (AID 1117283).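 Further: AH1F fibroblasts given Alexa488-labelled fibronectin at 24 nM final.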 The note with it: Alexa488-fibronectin deposition fluorescence, overnight; series mostly up to 35 µM.

For `S=C(NCC1CCCO1)Nc1ccc(Cl)cc1Cl` (configuration not stated), the result was inactive.

As to `CC1OC(CC(=O)O)CC2=C1C(=O)c1c(O)cccc1C2=O` (configuration not stated), the molecule was called inactive.

Consider `CCCc1cc(C(=O)OC)c(NC(=O)CCC(=O)O)s1`, for which the molecule was classed as inactive. The entry for `C[C@H](CO)N1C[C@H](C)[C@H](CN(C)Cc2ccc(-c3ccccc3)cc2)Oc2ccc(NC(=O)CCCN(C)C)cc2C1=O` is “inactive”; for `C[C@@H](O)C#Cc1ccc2c(c1)O[C@@H](CN(C)C)[C@@H](C)CN([C@@H](C)CO)S2(=O)=O` it is “inactive”; for `COCC(=O)Nc1ccc2c(c1)C(=O)N(C)[C@H]1CC[C@H](CC(=O)NCc3ccccc3Cl)O[C@@H]1CO2` it is “inactive”. Regarding `COc1ccccc1N(CC(=O)N(CC(C)C)CC(C)C)S(=O)(=O)c1cccs1`, the molecule was classed as inactive. With `C[C@@H]1CN([C@@H](C)CO)C(=O)c2cc(-c3ccccc3)cnc2O[C@H]1CN(C)Cc1ccccc1`, the outcome was inactive. On to `C[C@@H]1CN([C@H](C)CO)C(=O)c2cc(NC(=O)C3CCCCC3)ccc2O[C@H]1CN(C)Cc1ccc(-c2ccccc2)cc1`, for which the molecule was called inactive. `CC(C)(C)c1cc(Cl)c(O)c(NC(=S)NC(=O)c2cccnc2)c1`: the molecule was called inactive. For `C[C@@H]1CN([C@@H](C)CO)C(=O)c2cc(NC(=O)C3CCCCC3)ccc2O[C@@H]1CN(C)Cc1ccc(-c2ccccc2)cc1`, the molecule was called inactive. Consider `Cc1ccc(S(=O)(=O)N2CC[C@@H]3[C@H]2c2cc(-c4cccc(C(=O)N(C)C)c4)ccc2N[C@@H]3CO)cc1`, for which the molecule was classed as inactive. The entry for `COCC(=O)Nc1ccc2c(c1)C(=O)N(C)[C@H]1CC[C@@H](CC(=O)NCc3ccccc3Cl)O[C@H]1CO2` is “inactive”; for `C[C@@H]1CN([C@@H](C)CO)C(=O)c2cc(-c3ccccc3)cnc2O[C@@H]1CN(C)C(=O)c1cccc(F)c1` it is “inactive”. Next, `O=S(=O)(c1cccc(F)c1)N1CC[C@@H]2[C@H]1c1cc(-c3cccc(F)c3)ccc1N[C@@H]2CO`: “inactive”; `Cc1ccc(C(O)c2ncc(-c3cccc4ccccc34)[nH]2)cc1F` (configuration not stated): “inactive”; `C[C@H]1CN([C@@H](C)CO)C(=O)c2cc(-c3ccccc3)cnc2O[C@H]1CN(C)C(=O)c1cccc(F)c1`: “inactive”. For the molecule `Cc1ccc(Nc2nnc(SCc3ccccc3)s2)cc1`, the molecule was classed as inactive. Next, `C[C@@H]1CN([C@H](C)CO)C(=O)c2cc(-c3ccccc3)cnc2O[C@H]1CN(C)Cc1ccccc1`: “inactive”; `CO[C@@H]1CN(C)C(=O)c2ccc(NC(=O)c3ccc(-c4ccccc4)cc3)cc2OC[C@@H](C)NC[C@H]1C`: “inactive”. Next, `C[C@H](CO)N1C[C@H](C)[C@@H](CN(C)Cc2ccccc2)Oc2ncc(-c3ccccc3)cc2C1=O`: “inactive”; `CCOC(=O)c1nnn(-c2ccc(OC)cc2)c1N`: “inactive”.
